The record followed here is PMC7862700, “An all-to-all approach to the identification of sequence-specific readers for epigenetic DNA modifications on cytosine”.

Holding throughout (assay): DAPPL (digital affinity profiling via proximity ligation, sequencing); 10 mM Tris-HCl pH 7.5, 50 mM NaCl, 1 mM DTT, 4% glycerol, room temperature, 30 min; GST-TFs on glutathione beads, 16-mer random dsDNA library, 0.1% formaldehyde crosslink after washing; high values mean tight binding
In one test the target is T1, FEV (Homo sapiens, UniProt Q99581 1-238).
T1 sequence: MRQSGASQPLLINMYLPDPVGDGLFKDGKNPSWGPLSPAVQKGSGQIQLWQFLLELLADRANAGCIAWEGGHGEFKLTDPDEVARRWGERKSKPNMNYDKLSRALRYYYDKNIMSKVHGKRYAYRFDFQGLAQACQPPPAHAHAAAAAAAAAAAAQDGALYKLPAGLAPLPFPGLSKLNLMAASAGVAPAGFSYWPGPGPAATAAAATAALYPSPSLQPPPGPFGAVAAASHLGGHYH
The settings on record: protein: recombinant; tags: N-terminal GST; dsDNA, one strand shown. In a few lines: (§1)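 Binding signal is each hexamer's read frequency for a factor divided by its frequency in the tag-only sample. The factors were GST-fused human transcription factors from yeast, captured on glutathione beads, DNA-barcoded and pooled with that sample. Pools were incubated with 200 nmole of a random double-stranded 16-mer DNA library in Tris/NaCl/DTT/glycerol buffer at room temperature for 30 min, then washed, crosslinked with 0.1% formaldehyde, proximity-ligated with BsaI/T4 ligase (1 h, 37 °C), PCR-amplified and sequenced on an Illumina NextSeq500.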

The target of another test is ETV5 (Homo sapiens, UniProt P41161 1-510). The settings on record: protein: recombinant; tags: N-terminal GST; dsDNA, one strand shown. In a few lines:
as §1

The target of a further test is HSF1 (Homo sapiens, UniProt Q00613 1-529). To be noted: protein: recombinant; tags: N-terminal GST; chain copies: 3; dsDNA, one strand shown. In a few lines: as §1
Chain of HSF1 (Q00613 whole entry): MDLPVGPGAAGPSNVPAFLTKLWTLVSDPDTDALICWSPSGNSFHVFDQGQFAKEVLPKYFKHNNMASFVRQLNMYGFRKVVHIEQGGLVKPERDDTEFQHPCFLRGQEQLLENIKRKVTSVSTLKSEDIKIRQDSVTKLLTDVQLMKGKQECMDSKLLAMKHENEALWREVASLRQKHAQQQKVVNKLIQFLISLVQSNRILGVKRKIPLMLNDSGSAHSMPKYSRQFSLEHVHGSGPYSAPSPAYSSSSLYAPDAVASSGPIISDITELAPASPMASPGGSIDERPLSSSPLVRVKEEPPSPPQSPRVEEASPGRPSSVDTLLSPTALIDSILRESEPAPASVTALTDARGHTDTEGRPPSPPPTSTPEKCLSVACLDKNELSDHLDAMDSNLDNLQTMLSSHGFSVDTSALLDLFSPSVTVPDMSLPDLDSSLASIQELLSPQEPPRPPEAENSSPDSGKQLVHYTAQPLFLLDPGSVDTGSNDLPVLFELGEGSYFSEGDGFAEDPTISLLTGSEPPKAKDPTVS
In the next test the target is T2, SPIC (Homo sapiens, UniProt Q8N5J4 1-248).
T2 sequence: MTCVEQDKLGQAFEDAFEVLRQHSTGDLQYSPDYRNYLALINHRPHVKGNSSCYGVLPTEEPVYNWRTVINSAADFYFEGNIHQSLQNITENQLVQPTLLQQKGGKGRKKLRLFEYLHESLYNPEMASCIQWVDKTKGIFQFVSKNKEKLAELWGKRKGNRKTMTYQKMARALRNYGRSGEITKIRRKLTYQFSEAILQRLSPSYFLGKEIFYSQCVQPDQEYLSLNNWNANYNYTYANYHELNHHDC
To be noted: protein: recombinant; tags: N-terminal GST; dsDNA, one strand shown. The gist of the method:
as §1

In a further test the target is ELF4 (Homo sapiens, UniProt Q99607 1-663). To be noted: protein: recombinant; tags: N-terminal GST; dsDNA, one strand shown. The gist of the method:
as §1

The next test addresses T3, ELK4 (Homo sapiens, UniProt P28324-2 1-405).
T3 sequence: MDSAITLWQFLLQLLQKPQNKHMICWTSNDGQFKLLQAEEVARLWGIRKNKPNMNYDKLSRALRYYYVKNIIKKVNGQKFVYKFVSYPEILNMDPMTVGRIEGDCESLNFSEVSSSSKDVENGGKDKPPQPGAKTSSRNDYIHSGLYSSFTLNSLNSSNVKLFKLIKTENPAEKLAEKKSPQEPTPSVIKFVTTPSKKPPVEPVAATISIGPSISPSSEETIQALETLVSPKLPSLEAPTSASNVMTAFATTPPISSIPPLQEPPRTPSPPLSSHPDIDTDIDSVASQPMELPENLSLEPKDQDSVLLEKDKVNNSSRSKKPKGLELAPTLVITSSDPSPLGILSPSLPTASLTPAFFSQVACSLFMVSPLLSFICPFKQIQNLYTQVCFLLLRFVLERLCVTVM
The settings on record: protein: recombinant; tags: N-terminal GST; dsDNA, one strand shown. In a few lines: as §1

A further test addresses T4, ETV2 (Homo sapiens, UniProt O00321 1-342).
T4 sequence: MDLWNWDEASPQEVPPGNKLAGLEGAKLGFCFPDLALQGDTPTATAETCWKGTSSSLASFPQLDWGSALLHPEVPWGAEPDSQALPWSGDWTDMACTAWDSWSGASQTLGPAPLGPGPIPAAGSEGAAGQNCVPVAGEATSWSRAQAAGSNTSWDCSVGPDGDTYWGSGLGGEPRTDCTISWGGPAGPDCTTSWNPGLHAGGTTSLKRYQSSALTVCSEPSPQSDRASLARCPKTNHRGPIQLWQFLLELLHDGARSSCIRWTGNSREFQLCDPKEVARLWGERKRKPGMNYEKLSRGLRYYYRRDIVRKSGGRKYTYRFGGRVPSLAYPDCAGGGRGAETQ
The settings on record: protein: recombinant; tags: N-terminal GST; dsDNA, one strand shown. The gist of the method:
as §1

The next test concerns the target T5, ELF3 (Homo sapiens, UniProt P78545 1-371).
T5 sequence: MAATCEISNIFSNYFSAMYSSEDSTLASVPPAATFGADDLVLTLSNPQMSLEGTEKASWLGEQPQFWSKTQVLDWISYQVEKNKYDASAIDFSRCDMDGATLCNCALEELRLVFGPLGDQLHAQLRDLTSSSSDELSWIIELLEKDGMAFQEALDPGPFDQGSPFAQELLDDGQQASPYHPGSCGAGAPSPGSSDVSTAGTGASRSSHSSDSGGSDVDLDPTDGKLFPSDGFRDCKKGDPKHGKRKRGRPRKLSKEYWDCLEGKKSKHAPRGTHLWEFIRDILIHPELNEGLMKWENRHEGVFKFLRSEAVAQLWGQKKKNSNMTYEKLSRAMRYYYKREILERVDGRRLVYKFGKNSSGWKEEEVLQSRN
The settings on record: protein: recombinant; tags: N-terminal GST; dsDNA, one strand shown. The gist of the method: as §1

In a further test the target is CRX (Homo sapiens, UniProt O43186 1-299). To be noted: protein: recombinant; tags: N-terminal GST; dsDNA, one strand shown. The gist of the method: as §1
Chain of CRX (O43186 whole entry): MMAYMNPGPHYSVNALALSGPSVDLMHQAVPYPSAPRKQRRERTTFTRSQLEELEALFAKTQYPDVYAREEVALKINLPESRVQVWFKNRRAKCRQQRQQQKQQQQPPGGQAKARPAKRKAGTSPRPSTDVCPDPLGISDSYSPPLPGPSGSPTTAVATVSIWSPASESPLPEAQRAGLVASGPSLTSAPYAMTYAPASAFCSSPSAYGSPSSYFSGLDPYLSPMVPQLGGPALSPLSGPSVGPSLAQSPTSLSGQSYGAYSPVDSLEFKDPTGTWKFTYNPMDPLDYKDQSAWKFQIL
Another test concerns the target ETV1 (Homo sapiens, UniProt P50549 1-477). To be noted: protein: recombinant; tags: N-terminal GST; dsDNA, one strand shown. In a few lines:
as §1

The target of another test is T6, ERF (Homo sapiens, UniProt P50548 1-548).
T6 sequence: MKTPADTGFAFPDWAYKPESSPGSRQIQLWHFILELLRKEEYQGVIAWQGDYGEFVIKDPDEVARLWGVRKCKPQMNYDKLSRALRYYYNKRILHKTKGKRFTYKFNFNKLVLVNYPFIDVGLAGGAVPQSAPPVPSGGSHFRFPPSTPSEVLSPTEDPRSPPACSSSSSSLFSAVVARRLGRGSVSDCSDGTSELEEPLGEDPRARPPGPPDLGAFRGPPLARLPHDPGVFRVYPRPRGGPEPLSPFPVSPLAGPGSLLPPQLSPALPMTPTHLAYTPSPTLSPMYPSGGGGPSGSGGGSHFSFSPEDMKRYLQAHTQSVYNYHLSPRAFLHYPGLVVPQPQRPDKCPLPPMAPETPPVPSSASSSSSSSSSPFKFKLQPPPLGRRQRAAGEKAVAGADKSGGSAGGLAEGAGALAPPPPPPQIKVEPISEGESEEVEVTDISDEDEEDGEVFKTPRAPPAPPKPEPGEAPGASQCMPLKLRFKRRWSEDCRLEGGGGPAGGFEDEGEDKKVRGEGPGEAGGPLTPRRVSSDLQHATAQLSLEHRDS
The settings on record: protein: recombinant; tags: N-terminal GST; dsDNA, one strand shown. In a few lines: as §1

The target in the next test is T7, ETV3L (Homo sapiens, UniProt Q6ZN32 1-361).
T7 sequence: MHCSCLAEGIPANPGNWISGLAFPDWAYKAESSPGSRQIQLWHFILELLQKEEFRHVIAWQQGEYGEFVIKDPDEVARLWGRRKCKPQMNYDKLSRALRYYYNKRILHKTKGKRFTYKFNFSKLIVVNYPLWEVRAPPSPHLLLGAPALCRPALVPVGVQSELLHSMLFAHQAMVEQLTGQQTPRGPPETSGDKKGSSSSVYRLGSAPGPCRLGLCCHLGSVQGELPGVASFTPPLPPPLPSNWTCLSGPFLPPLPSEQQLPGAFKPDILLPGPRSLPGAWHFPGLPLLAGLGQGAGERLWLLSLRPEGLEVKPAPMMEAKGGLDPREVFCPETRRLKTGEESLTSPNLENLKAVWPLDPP
The settings on record: protein: recombinant; tags: N-terminal GST; dsDNA, one strand shown. In a few lines:
as §1

Another test has as its target T8, ETS2 (Homo sapiens, UniProt P15036 1-469).
T8 sequence: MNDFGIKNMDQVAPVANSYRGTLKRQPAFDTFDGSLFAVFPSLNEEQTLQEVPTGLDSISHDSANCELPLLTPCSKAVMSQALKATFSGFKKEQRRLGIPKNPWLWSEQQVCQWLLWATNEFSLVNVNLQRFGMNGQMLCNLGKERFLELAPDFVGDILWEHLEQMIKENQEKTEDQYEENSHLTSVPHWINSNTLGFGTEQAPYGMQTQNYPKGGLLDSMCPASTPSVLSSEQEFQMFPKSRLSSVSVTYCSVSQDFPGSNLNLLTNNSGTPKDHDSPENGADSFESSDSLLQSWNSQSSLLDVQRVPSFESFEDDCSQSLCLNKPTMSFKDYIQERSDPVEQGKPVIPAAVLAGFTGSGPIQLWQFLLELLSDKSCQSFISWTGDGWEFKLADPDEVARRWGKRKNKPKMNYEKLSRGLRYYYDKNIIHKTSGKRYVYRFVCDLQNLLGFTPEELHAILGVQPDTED
To be noted: protein: recombinant; tags: N-terminal GST; dsDNA, one strand shown. In a few lines: as §1

The target of another test is T9, SPDEF (Homo sapiens, UniProt O95238 1-335).
T9 sequence: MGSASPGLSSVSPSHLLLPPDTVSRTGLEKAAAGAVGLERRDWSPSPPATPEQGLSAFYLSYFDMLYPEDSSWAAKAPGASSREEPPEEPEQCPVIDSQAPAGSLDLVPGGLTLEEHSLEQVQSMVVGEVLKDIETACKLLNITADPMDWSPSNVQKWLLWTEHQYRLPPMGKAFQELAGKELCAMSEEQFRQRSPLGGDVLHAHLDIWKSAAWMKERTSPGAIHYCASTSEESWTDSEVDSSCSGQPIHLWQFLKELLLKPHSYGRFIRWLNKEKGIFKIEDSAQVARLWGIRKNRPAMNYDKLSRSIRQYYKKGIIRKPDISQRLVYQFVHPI
The settings on record: protein: recombinant; tags: N-terminal GST; dsDNA, one strand shown. In a few lines:
as §1

The next test deals with T10, ETV7 (Homo sapiens, UniProt Q9Y603 1-341).
T10 sequence: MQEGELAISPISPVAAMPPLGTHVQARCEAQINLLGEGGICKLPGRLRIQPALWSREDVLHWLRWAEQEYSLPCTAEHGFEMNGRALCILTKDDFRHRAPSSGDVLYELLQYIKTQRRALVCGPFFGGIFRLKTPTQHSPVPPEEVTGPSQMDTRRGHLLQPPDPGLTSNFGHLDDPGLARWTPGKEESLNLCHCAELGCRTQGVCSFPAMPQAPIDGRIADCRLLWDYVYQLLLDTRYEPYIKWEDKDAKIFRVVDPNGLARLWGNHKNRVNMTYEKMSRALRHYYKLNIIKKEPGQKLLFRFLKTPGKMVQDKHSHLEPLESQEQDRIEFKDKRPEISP
To be noted: protein: recombinant; tags: N-terminal GST; dsDNA, one strand shown. In a few lines:
as §1

Another test has as its target T11, ELF5 (Homo sapiens, UniProt Q9UKW6-2 1-255).
T11 sequence: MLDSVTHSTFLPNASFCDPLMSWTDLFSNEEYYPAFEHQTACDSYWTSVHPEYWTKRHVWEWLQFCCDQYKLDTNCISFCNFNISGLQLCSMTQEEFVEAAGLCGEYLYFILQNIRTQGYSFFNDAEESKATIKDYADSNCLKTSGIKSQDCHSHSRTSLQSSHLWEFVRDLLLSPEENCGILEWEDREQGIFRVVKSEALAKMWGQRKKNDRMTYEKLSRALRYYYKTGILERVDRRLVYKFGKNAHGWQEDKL
To be noted: protein: recombinant; tags: N-terminal GST; dsDNA, one strand shown. In a few lines: as §1

Another test deals with T12, ETV3 (Homo sapiens, UniProt P41162-2 1-143).
T12 sequence: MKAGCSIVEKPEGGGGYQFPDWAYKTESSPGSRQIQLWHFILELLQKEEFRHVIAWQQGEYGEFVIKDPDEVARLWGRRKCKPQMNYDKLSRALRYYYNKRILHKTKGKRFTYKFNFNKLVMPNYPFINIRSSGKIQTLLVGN
The settings on record: protein: recombinant; tags: N-terminal GST; dsDNA, one strand shown. In a few lines: as §1

The next test has as its target ETV6 (Homo sapiens, UniProt P41212 1-452). The settings on record: protein: recombinant; tags: N-terminal GST; dsDNA, one strand shown. In a few lines:
as §1

Chain of ELF4 (Q99607 whole entry): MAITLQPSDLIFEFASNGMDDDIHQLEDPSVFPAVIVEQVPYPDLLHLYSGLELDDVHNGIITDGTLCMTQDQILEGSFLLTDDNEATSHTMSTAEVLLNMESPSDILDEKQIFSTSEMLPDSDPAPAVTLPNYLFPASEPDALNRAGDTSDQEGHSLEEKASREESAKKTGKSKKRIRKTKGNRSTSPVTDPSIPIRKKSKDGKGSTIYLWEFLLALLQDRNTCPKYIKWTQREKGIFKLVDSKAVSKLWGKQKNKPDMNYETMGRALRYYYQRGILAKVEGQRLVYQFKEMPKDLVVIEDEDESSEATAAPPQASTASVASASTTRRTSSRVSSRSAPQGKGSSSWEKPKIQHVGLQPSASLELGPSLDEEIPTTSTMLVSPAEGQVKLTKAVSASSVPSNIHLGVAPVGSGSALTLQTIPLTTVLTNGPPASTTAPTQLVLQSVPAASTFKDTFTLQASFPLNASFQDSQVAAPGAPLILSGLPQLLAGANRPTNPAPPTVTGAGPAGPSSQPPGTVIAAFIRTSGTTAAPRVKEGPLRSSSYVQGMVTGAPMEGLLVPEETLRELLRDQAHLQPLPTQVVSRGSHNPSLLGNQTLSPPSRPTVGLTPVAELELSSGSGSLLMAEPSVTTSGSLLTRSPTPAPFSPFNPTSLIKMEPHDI
Chain of ETV1 (P50549 whole entry): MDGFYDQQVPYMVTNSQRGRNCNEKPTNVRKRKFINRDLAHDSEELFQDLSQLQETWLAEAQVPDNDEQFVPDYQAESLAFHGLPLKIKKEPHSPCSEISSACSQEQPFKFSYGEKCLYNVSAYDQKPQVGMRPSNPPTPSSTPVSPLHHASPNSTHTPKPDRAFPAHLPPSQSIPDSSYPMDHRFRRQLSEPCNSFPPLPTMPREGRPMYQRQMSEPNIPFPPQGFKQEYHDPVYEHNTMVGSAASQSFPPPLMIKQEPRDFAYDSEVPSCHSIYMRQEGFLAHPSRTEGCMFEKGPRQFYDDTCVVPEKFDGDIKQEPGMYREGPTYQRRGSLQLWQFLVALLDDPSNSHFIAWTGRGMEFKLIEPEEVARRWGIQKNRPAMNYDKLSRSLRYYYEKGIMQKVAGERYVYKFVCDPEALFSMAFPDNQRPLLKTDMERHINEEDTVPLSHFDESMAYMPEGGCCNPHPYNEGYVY
Chain of ETV5 (P41161 whole entry): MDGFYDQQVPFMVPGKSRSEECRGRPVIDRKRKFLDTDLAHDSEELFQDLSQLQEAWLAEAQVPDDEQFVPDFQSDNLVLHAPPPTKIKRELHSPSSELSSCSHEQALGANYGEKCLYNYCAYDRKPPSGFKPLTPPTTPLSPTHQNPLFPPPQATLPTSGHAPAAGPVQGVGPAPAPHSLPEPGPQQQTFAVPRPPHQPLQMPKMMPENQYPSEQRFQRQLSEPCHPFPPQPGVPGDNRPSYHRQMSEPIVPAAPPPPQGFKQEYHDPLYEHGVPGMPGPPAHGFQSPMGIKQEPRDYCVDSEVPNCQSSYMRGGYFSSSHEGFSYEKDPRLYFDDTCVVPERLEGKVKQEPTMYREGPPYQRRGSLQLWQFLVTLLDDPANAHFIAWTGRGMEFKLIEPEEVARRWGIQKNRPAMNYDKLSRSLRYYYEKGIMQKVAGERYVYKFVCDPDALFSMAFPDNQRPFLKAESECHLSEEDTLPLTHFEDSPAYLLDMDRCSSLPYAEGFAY
Chain of ETV6 (P41212 whole entry): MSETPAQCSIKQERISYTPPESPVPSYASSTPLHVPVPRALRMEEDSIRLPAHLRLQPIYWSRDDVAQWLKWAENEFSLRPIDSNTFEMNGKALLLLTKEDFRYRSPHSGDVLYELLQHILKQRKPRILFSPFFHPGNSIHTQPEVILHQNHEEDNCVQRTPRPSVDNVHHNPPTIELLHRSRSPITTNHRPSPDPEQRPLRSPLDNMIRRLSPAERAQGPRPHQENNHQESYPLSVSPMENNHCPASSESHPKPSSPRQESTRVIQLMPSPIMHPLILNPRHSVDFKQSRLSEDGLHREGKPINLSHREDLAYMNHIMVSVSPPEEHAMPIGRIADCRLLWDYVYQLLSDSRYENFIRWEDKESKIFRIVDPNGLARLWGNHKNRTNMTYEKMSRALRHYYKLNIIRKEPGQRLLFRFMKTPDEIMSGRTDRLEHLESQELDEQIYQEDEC

Consider TTCGAA, for which the binding signal in the test with FEV is 1.13 fold enrichment (6-mer frequency, TF over GST control); with ETV5 it was 1.18 fold enrichment (6-mer frequency, TF over GST control); with HSF1, 1.93 fold enrichment (6-mer frequency, TF over GST control); with SPIC, 1.18 fold enrichment (6-mer frequency, TF over GST control); in the test with ELF4 it was 1.26 fold enrichment (6-mer frequency, TF over GST control); with ELK4, 1.2 fold enrichment (6-mer frequency, TF over GST control). The binding signal was 1.16 fold enrichment (6-mer frequency, TF over GST control) in the test with ETV2; 1.24 fold enrichment (6-mer frequency, TF over GST control) in the test with ELF3; 1.3 fold enrichment (6-mer frequency, TF over GST control) with CRX; 1.1 fold enrichment (6-mer frequency, TF over GST control) in the test with ETV1; 1.33 fold enrichment (6-mer frequency, TF over GST control) with ERF; 1.25 fold enrichment (6-mer frequency, TF over GST control) with ETV3L. Further, the binding signal with ETS2 was 1.24 fold enrichment (6-mer frequency, TF over GST control); with SPDEF, 1.17 fold enrichment (6-mer frequency, TF over GST control); with ETV7, 1.26 fold enrichment (6-mer frequency, TF over GST control); with ELF5, 1.14 fold enrichment (6-mer frequency, TF over GST control); in the test with ETV3, 1.03 fold enrichment (6-mer frequency, TF over GST control); with ETV6, 1.15 fold enrichment (6-mer frequency, TF over GST control).
